Over roughly 33,000 sequences, “E-score (-0.5 to 0.5)” has its median near -0.017; the highest 2% begin near 0.3. The full list was thinned out, with the highest values kept by preference.
biological target: T1, Sut1 (UniProt P53032); experiment: PBM E-score (8-mer binding enrichment) (E-score (-0.5 to 0.5)); higher = stronger / more preferred TF binding; details: protein concentration: 200 nM; construct: GST-full length
T1 sequence: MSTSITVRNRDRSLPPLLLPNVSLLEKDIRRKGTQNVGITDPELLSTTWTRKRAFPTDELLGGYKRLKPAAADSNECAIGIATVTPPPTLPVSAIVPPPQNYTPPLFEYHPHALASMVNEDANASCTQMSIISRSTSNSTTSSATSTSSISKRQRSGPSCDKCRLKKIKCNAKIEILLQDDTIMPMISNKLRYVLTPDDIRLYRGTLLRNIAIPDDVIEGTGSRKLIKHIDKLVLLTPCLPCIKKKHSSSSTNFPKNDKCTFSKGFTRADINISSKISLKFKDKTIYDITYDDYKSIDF
Method: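 Universal 'all 10-mer' protein binding microarrays (Agilent AMADID 015681) probed with GST-tagged S. cerevisiae TFs (full-length or DBD) made by in vitro transcription/translation (PURExpress), about 100-200 nM. Bound TF was detected with fluorescent anti-GST. Each ungapped 8-mer (which stands for itself and its reverse complement) is scored by the PBM enrichment score (E-score), a modified Wilcoxon-Mann-Whitney statistic from -0.5 to +0.5, computed with the Universal PBM Analysis Suite. Scale: above 0.35 generally sequence-specific binding.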

| Sequence | PBM E-score |
| --- | --- |
| AAGGTTGA | 0.0981 |
| GGGAGATA | -0.144 |
| GTGGGGAA | 0.0142 |
| CCCGGAGA | 0.374 |
| ATCGGTAG | 0.0989 |
| AGAGTAGA | 0.163 |
| ACAGTCCG | 0.312 |
| CGAAATAA | 0.313 |
| AAGATGGC | -0.0118 |
| AACGGAGG | -0.0314 |
| ACAGTGTC | -0.114 |
| GGTTCGCA | -0.0674 |
| TCATCGGA | 0.395 |
| ACAACAGT | 0.0455 |
| ACTTGGTC | 0.183 |
| CGTTCGGC | -0.0654 |
| ACTCACAG | 0.0594 |
| GAAGCTCC | 0.35 |
| ATTGTATG | 0.175 |
| CCGAAAAC | 0.164 |
| GCAACTCA | 0.0595 |
| CATTCTCC | 0.118 |
| ACGGAGAT | 0.435 |
| ACCGCAAT | 0.1 |
| GCCTGGAC | -0.336 |

| Sequence | PBM E-score |
| --- | --- |
| GGTGAGAA | 0.137 |
| CCGAAAAG | 0.178 |
| GGCAGCAA | -0.129 |
| CAGTCCGG | 0.353 |
| ACTCCGGC | 0.489 |
| ATGTAATG | 0.23 |
| AGTCCAAA | 0.169 |
| ATCTGCAC | -0.145 |
| ATCATTAA | 0.305 |
| ATATCGGC | -0.0245 |
| CGACTTCA | 0.136 |
| ACATCTAT | 0.17 |
| ACAGCGTG | -0.171 |
| AAAATGAA | 0.0412 |
| ATAAGTTC | 0.261 |
| GGATAGCA | 0.0461 |
| CAATTTCA | 0.00344 |
| AAACTATT | 0.24 |
| CTCATAGC | -0.0832 |
| TCTCTGAA | -0.135 |
| AATGGCAA | 0.0477 |
| CCTTGAAG | -0.0873 |
| CTACCAGC | -0.212 |
| CTTTAATC | 0.183 |
| ATTATATC | 0.262 |

| Sequence | PBM E-score |
| --- | --- |
| CCAGTCCG | 0.222 |
| CATAACGC | -0.00576 |
| GTTAATAA | 0.319 |
| ACCTCTCG | -0.047 |
| CATAGGGG | -0.348 |
| AAATTTAA | 0.318 |
| GCGCAGCA | -0.232 |
| AACAGAAT | 0.0169 |
| ATAGCCCC | -0.325 |
| GGGCTACC | -0.227 |
| GATCAAAC | -0.00328 |
| AAATAACT | 0.228 |
| CCCCGAGC | 0.163 |
| CATGTCCG | 0.382 |
| CGCTGCGA | -0.153 |
| ATTAAATC | 0.191 |
| ACTTATAT | 0.325 |
| GTCCGCGA | 0.347 |
| AAACGGGA | 0.159 |
| CGGAGTAA | 0.483 |
| TGATATAA | 0.222 |
| GCAGAGGA | -0.102 |
| AACGGACA | 0.24 |
| ATCTCTCC | -0.0902 |
| AGTAACTC | 0.115 |

| Sequence | PBM E-score |
| --- | --- |
| AAATTCCC | -0.245 |
| ATTTATTA | 0.269 |
| GCTACTCA | 0.0293 |
| GTAGGCAC | -0.102 |
| CTTTAAAC | 0.105 |
| TAAATAAA | 0.247 |
| ATGGAGTC | 0.0281 |
| ATCCGCGC | -0.0272 |
| AGTAGAGG | -0.308 |
| TATTCGGA | 0.352 |
| AGTATAAA | 0.302 |
| CATAATTA | 0.317 |
| GATTCGGC | 0.0544 |
| CAGTCGGA | 0.204 |
| ATCCGAGA | 0.198 |
| ATCCGGGA | 0.0768 |
| CCGAGTAG | 0.112 |
| AATTTAAT | 0.317 |
| CTATCCAA | 0.057 |
| AGACGGAA | 0.0433 |
| GGGAGTAA | 0.0687 |
| ATTCGTAC | 0.154 |
| TACTCGGA | 0.324 |
| ACGGACGA | 0.1 |
| CGTCCGAC | -0.14 |

| Sequence | PBM E-score |
| --- | --- |
| CCGGCCGA | 0.0979 |
| GTTTCGAA | 0.0889 |
| TAGTCCAA | -0.01 |
| AAAATAGA | 0.319 |
| GTCCCAAC | -0.138 |
| AGACTTAC | -0.0551 |
| AGGGGCCC | -0.217 |
| AACGGATA | 0.285 |
| ACAGTCAA | -0.0644 |
| CACTCCAA | 0.0306 |
| ATCCGGGC | 0.127 |
| CGGTGAGA | 0.0413 |
| AATTGCAG | 0.0512 |
| CTTGTATA | 0.166 |
| AAATTTCA | 0.00137 |
| CACCCGGA | 0.251 |
| GGAGACAA | 0.0139 |
| TATATATA | 0.381 |
| CCTCAAGA | -0.113 |
| GTATACTA | -0.155 |
| AACAAATA | 0.201 |
| ATTTTGCG | 0.193 |
| CGATAAAA | 0.303 |
| CACCGAAA | 0.137 |
| CTTCCGGA | 0.347 |

| Sequence | PBM E-score |
| --- | --- |
| GGACCGTA | -0.172 |
| ACAGTCCA | 0.0821 |
| GTCAAGAA | 0.108 |
| AATTGTCT | -0.0132 |
| CGTAATTC | 0.0414 |
| CAATGCTC | -0.0941 |
| ACCACCGT | -0.0843 |
| GCAACTCC | 0.299 |
| CTTTTACC | 0.149 |
| CTACCGGA | 0.222 |
| AAGTTGCG | 0.108 |
| ATCTCGGC | 0.13 |
| GGCTCCCC | -0.226 |
| AGAGTAAG | 0.016 |
| CGTTGACC | -0.224 |
| AACGGAAT | 0.294 |
| TACCCCGA | 0.324 |
| GTCCGAAC | 0.397 |
| CCGGGAGC | -0.0765 |
| CCCCCGAG | -0.343 |
| GCGGAGAC | 0.183 |
| GTAGCTCA | -0.0732 |
| CGAGTGAG | 0.0764 |
| CGACAGCA | -0.0542 |
| CGACGAAA | 0.0757 |

| Sequence | PBM E-score |
| --- | --- |
| CAGCTGAA | -0.109 |
| CATAAAAA | 0.161 |
| CGGTCCGA | 0.264 |
| AGAAACCT | 0.149 |
| CTCCGAAA | 0.46 |
| ACTCCCTG | -0.173 |
| GGGTCCGA | 0.295 |
| TTTGAAAA | 0.31 |
| TGTTTAAA | 0.111 |
| ATAATTAT | 0.39 |
| GCGGAGTA | 0.458 |
| CTCCGAGA | 0.459 |
| AGATTAAA | 0.324 |
| CTCCGCTC | 0.295 |
| GTATATAC | 0.316 |
| TAAAATTA | 0.34 |
| AATACTCC | 0.199 |
| TCACTCAA | 0.0178 |
| AGTCCCAG | -0.199 |
| CGTCCGTA | 0.0823 |
| CAACGGTC | -0.0872 |
| GAAACAAC | 0.107 |
